# Source: PubChem BioAssay (several laboratories)
# PrPC TRFRET: inhibitors of human cell surface prion protein PrPC, primary screen, cell-based, TR-FRET. Major prion protein (Homo sapiens), P04156. TR-FRET read-out. inhibition, % at 13.8 µM. hit rate 0.43% among 370,000. AID 720596, 2013; in the data active = inhibition above about 24%; note: 0% = median of the test wells and 100% = reference compound wells
# VHR inh abs: VHR1 phosphatase inhibitors, primary screen, biochemical, absorbance, uHTS. Dual specificity protein phosphatase 3 (Homo sapiens), P51452. recombinant VHR phosphatase, pNPP absorbance. inhibition, % at 13.3 µM. hit rate 0.52% among 290,000; in the data active = inhibition above about 50%
# MazF activator: activators of E. coli MazEF toxin-antitoxin RNase, primary screen, biochemical, fluorescence, uHTS; Endoribonuclease toxin MazF (Escherichia coli (strain K12)), P0AE70; FAM/BHQ RNA-DNA oligo cleavage fluorescence, 5 h; activation, % at 20 µM; hit rate 0.32% among 350,000; in the data active = activation above about 50%
# Mtb hypoxia rep: PubChem AID 1159583; M. tuberculosis hypoxia-regulated fluorescent reporter, fluorescence; fluorescence inhibition, % (test concentration not listed); hit rate 0.1% among 300,000; in the data active = fluorescence inhibition mostly above about 23%, no sharp cut-off; inactive = mostly below about 17%
# 3CLpro inhibitor: SARS-CoV 3CLpro protease inhibitors, primary screen, biochemical, quenched FRET; recombinant SARS-CoV 3CLpro, quenched FRET peptide cleavage; inhibition, % at 6 µM; hit rate 0.14% among 290,000; AID 1706, 2009; in the data active = inhibition above about 12%
# PrP UTR inh: inhibition of PrP 5' UTR reporter expression. cell-based PrP 5' UTR mRNA reporter, plate reader. inhibition, % (test concentration not listed). hit rate 0.35% among 340,000. AID 488862, 2010; in the data active = inhibition above about 52%; note: 0 = median of the neutral control wells
# PrPC TRFRET cf: confirmation of inhibitors of cell surface human prion protein, confirmation, cell-based, TR-FRET; hit rate 65% among 1,500; inhibition, % at 13.8 µM; shares compounds with PrPC TRFRET; cell surface PrPC level; in the data active = inhibition above about 25%
# LD9 cytotox: cytotoxicity in LD9 cells, cytotoxicity control for cell surface PrPc inhibitor project, cell-based, luminescence, high throughput. AID 743201, 2013. luminescence viability. hit rate 29% among 1,500. inhibition, % at 13.8 µM. shares compounds with PrPC TRFRET; in the data active = inhibition above about 9.5%
# * = called active by the depositor; . = no result shown. In the library only some 1.5% were active in any assay of this set; here they are far more common.
SMILES,PrPC TRFRET,VHR inh abs,MazF activator,Mtb hypoxia rep,3CLpro inhibitor,PrP UTR inh,PrPC TRFRET cf,LD9 cytotox
CC(=O)Oc1c(C(C)C)cc(N(C(C)=O)c2ccccc2)cc1C(C)C,36*,.,5,-10,.,-9,29*,-3
CCOC(=O)CSc1nc(C(C)C)nc2ccccc12,110*,-7,3,1,4,-15,123*,-1
COc1ccc(C(=O)Nc2ccc(C(=O)O)cc2NC(=O)c2ccc(OC)cc2)cc1,6,-9,8,-4,3,1,.,.
COc1c(C)cc(C(=O)C2CCCN(C(=O)c3cccc(-n4cccn4)c3)C2)cc1C (stereo unspecified),-3,-17,10,13,3,-12,.,.
CC(C)NC(=S)n1cc(C(=O)c2cc(Cl)cc(Cl)c2O)cn1,41*,14,6,2,1,-11,10,-3
CC(=O)Nc1nonc1NC(C)=O,2,-6,4,7,4,-36,.,.
COc1ccc2[nH]c(C(=O)NN=Cc3ccc(OC)c(O)c3)cc2c1,.,.,.,20,.,.,.,.
CCOc1ccc(C(=O)Nc2ccc3[nH]ncc3c2)cc1,33*,23,8,1,5,-48,7,1
CC(C)OC(=O)CSc1nc(Cc2cccs2)nc2ccccc12,37*,7,0,3,2,-5,23,-3
Cc1cc([N+](=O)[O-])nn1Cc1ccc(C(=O)N/N=C/c2ccc(O)cc2O)cc1,32*,5,4,.,0,-17,29*,21*
O=C(c1cc2ccccc2o1)N1CCN(S(=O)(=O)/C=C/c2ccccc2)CC1,0,14,-5,-5,5,-20,.,.
COc1ccc2c(c1)C(=O)N1[C@H]3c4cc(C)ccc4OC[C@@H]3[C@H](c3ccccc3)[C@]1(C)C(=O)N2,34*,.,-12,.,.,-15,23,-6
O=C(COc1nsnc1N1CCOCC1)NN=Cc1ccccc1O,.,.,.,6,.,.,.,.
CC(=O)OC1CC2OC3C=C(C)CCC3(C)C1(C)C21CO1 (stereo unspecified),90*,.,.,.,.,.,101*,32*
CN(C)S(=O)(=O)c1ccc(SCC(=O)Nc2cccc(S(=O)(=O)N3CCCC3)c2)nc1,5,.,-2,-2,.,-18,.,.
C[C@H]1CCC[C@@H](O)CCCC=Cc2cc(O)cc(O)c2C(=O)O1,.,.,.,8,.,.,.,.
CCOC(=O)c1c(NC(=O)CSc2nnc(Cc3ccccc3)o2)sc(C(C)=O)c1C,27*,13,0,10,-3,-14,21,6
CCCC1CCC(=NNS(=O)(=O)c2ccc(C)c([N+](=O)[O-])c2)CC1 (stereo unspecified),2,38,47,-5,-4,-9,.,.
Cc1ccc(C2=NN(S(C)(=O)=O)C(c3cccs3)C2)cc1 (stereo unspecified),-2,11,8,10,0,-83,.,.
CC(C)CSc1nnc2c3ccccc3n(C)c2n1,58*,14,-10,0,5,-65,66*,-3
Cc1nc2c(Cl)cccc2c2c1CC(CBr)O2 (stereo unspecified),11,16,3,3,4,-4,.,.
N#C/C(=C/c1ccc(-c2cc([N+](=O)[O-])ccc2Cl)o1)C(N)=O,0,32,-7,8,5,12,.,.
O=C(NNc1ccc(-c2csnn2)cc1)c1cc(Cl)cc(Cl)c1,27*,10,2,20,2,.,32*,-2
CCCCn1c(NC(=O)c2ccccc2)c(C#N)c2nc3ccccc3nc21,-7,33,-13,2,2,-26,.,.
CCCOC(=S)NC(=O)c1sc2ccccc2c1Cl,32*,1,3,6,0,.,38*,-3
Cc1cc(C(=O)Nc2ccccc2)c2ccccc2n1,-1,21,2,6,3,-25,.,.
